Source: PubChem
SMN2 splice enh = SMN2 splice variant enhancement | HEK293 SMN2-luciferase splicing reporter, luminescence, 30-36 h | Potency, µM (doses to about 46.1 µM), hits mostly activators | 210,000 tested, 2.8% active; also: nearly all actives have a fitted effect of over 55% in size
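qHTS luciferase splicing reporter: luminescence rises when SMN2 exon 7 is included in transfected HEK293 cells. Compound exposure lasted 30-36 h at 37C, with 4.5 mM final sodium butyrate as control, followed by a ONE-Glo read.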
ELG1 genotoxic = inducers of genotoxicity in HEK293T ELG1-luciferase cells. HEK293T ELG1-luciferase reporter, luminescence, 16 h. Potency, µM (top dose mostly 46 µM), hits mostly activators. 330,000 tested, 1.3% active; also: nearly all actives have a fitted effect of over 60% in size
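Reporter readout depends on ELG1 protein level, which increases with genetic stress. After 16 hr compound exposure at 37 °C, luciferase activity was quantified using ONE-Glo.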
KinaseGlo FLuc = Kinase-Glo luciferase inhibition (counter-screen); Q27757; Kinase-Glo luciferase, ATP luminescence, 8 min; Potency, µM (highest dose often 38.3 µM), most hits filed as inhibitors; 200,000 tested, 0.28% active; also: nearly all actives have a fitted effect of over 60% in size
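Substrate mix (final 50 mM imidazole pH 7.2, 50 mM KCl, 7 mM MgCl2, 10 uM ATP, 0.01% Tween 20, 0.05% BSA) plus pin-tool compound, then Kinase-Glo detection mix; 8 min ambient, luminescence read.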
FLuc modulator = firefly luciferase modulation, counter-screen for miR-21 project | P08659 | purified FLuc, Km substrates, luminescence inhibition | Potency, µM (series often up to 57.5 µM), most hits filed as inhibitors | 360,000 tested, 6.9% active | AID 588342; also: nearly all actives have a fitted effect of over 55% in size
Target sequence (P08659 whole entry, looked up): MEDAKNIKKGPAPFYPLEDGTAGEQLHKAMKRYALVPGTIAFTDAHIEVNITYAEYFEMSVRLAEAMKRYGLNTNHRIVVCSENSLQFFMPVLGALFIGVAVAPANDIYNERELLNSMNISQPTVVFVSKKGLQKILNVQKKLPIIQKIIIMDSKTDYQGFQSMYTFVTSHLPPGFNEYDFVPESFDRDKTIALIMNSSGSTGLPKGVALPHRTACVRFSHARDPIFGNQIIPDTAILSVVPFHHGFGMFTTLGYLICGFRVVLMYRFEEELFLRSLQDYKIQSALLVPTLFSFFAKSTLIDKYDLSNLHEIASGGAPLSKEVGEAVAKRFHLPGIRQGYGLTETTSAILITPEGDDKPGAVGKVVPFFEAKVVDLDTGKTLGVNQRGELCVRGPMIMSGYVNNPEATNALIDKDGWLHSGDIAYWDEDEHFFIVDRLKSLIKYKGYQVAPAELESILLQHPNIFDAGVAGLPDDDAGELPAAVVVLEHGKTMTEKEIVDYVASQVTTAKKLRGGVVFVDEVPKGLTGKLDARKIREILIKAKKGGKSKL
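Purified P. pyralis luciferase, 10 nM final, with Km-level 10 uM D-luciferin and 10 uM ATP in 50 mM Tris acetate pH 7.5, 10 mM Mg acetate, 0.01% Tween-20, 0.05% BSA; 6-point qHTS titration about 60 µM downward; luminescence read.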
Rab9 prom act = activates the Rab9 promoter | Huh7 Rab9 promoter-luciferase reporter, luminescence, 24 h | Potency, µM (doses to about 9.22 µM), hits mostly activators | 320,000 tested, 2.8% active | AID 485297; also: nearly all actives have a fitted effect of over 60% in size
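Quantitative HTS format; Huh7 Rab9-luciferase reporter cells (1500/well) receive compound 2 h post-plating, incubate 24 h at 37 °C, then get luciferase reagent for 10 min before luminescence reading.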
NPC1 prom act = activators of NPC1 promoter; Huh7 NPC1 promoter luciferase reporter, 24 h; Potency, µM (titrated, usually from 9.22 µM), actives largely listed as activators; 320,000 tested, 2.4% active; AID 485313; also: nearly all actives have a fitted effect of over 60% in size
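Stably transfected Huh7 (NPC1 promoter→luciferase), 1500 cells/well in Opti-MEM + 10% FBS, 2 h settle, then compound 24 h at 37 °C. Luminescence after 10 min with Amplite reagent.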
Each line names hits and unclear results; the compound was inactive in the other large screens. Most compounds without a hit are left out; they make up all but 7.5% or so of the library. Calls follow the shape of the dose curve; as a rule, active = well fitted curve in the direction sought with a large enough effect; inconclusive = small, poorly fitted or top-dose-only effect, or another doubt; inactive = no such curve, though single readings can be large; an effect the other way counts as inactive or inconclusive.

Cc1ccc(C2=N/C(=C\N3CCCCC3)C(=O)O2)cc1	SMN2 splice enh inconclusive, ELG1 genotoxic 4.11µM, FLuc modulator 5.36µM, Rab9 prom act 1.12µM, NPC1 prom act 2.24µM
C(=N\N1CCN(c2ccccn2)CC1)/c1cccc2ccccc12	FLuc modulator 17µM (no result: SMN2 splice enh, KinaseGlo FLuc)
O=C(COC(=O)c1cccc(NC(=O)c2ccc(Br)cc2)c1)c1ccc(Cl)cc1	SMN2 splice enh inconclusive, FLuc modulator 2.7µM (no result: ELG1 genotoxic, KinaseGlo FLuc, Rab9 prom act, NPC1 prom act)
COc1ccc(C(=O)Nc2ccc([N+](=O)[O-])cn2)c(OC)c1	ELG1 genotoxic 1.2µM, FLuc modulator 0.3µM, Rab9 prom act 0.45µM, NPC1 prom act 1.1µM (no result: SMN2 splice enh, KinaseGlo FLuc)
COc1ccc(-c2nc3c(C#N)c[nH]n3c2NC2CCCC2)cc1	none (no result: SMN2 splice enh, ELG1 genotoxic, KinaseGlo FLuc, Rab9 prom act, NPC1 prom act)
COc1ccc(CNC(=O)Cn2ccc3cc(S(=O)(=O)N4CCCCC4)ccc32)c(OC)c1	none (no result: SMN2 splice enh, ELG1 genotoxic, KinaseGlo FLuc, Rab9 prom act, NPC1 prom act)
O=C(Nc1ccc(-c2nc3ccccc3[nH]2)cc1)c1ccco1	SMN2 splice enh 6.3µM, ELG1 genotoxic 1.8µM, KinaseGlo FLuc inconclusive, FLuc modulator 4.3µM, Rab9 prom act 2.2µM, NPC1 prom act 0.71µM
COc1ccccc1CNC(=O)CN1C(=O)CSc2ccc(S(=O)(=O)N(C)C)cc21	none (no result: SMN2 splice enh, ELG1 genotoxic, KinaseGlo FLuc, Rab9 prom act, NPC1 prom act)
COc1ccc(NC(=O)C2CCN(S(=O)(=O)c3ccc4c(c3)CCCC(=O)N4)CC2)cc1Cl	none (no result: SMN2 splice enh, ELG1 genotoxic, KinaseGlo FLuc, Rab9 prom act, NPC1 prom act)
CCOc1cc(C(=O)N2CC(=O)Nc3ccc(C)cc3C2c2ccccc2)cc(OCC)c1OCC (stereo not given)	none (no result: ELG1 genotoxic, KinaseGlo FLuc, Rab9 prom act, NPC1 prom act)
CCC(=O)Nc1ccc(NC(=O)C23CC4CC(CC(C4)C2)C3)cn1	SMN2 splice enh inconclusive, ELG1 genotoxic inconclusive
CCOC(=O)Cc1csc(/N=C/c2c(O)n(-c3ccccc3C(F)(F)F)c(=O)c3ccccc23)n1	FLuc modulator 10.7µM
Cn1/c(=N\NC(=O)c2ccccc2Cl)sc2ccccc21	SMN2 splice enh inconclusive, FLuc modulator 17µM, Rab9 prom act inconclusive, NPC1 prom act inconclusive
CN(Cc1ccccc1)c1ncnc2c1cnn2-c1ccccc1	SMN2 splice enh 5.62µM, ELG1 genotoxic 18.4µM, FLuc modulator 6.01µM, Rab9 prom act 2.82µM, NPC1 prom act 2.51µM
CCn1c2ccc(Cl)cc2c2nc3ccccc3nc21	FLuc modulator inconclusive
CC(=O)N/N=c1\sc2ccccc2n1C	none
Cc1ccc(C)c(NC(=O)CCN2C(=O)c3ccccc3Sc3ncccc32)c1	none (no result: SMN2 splice enh, ELG1 genotoxic, KinaseGlo FLuc, Rab9 prom act, NPC1 prom act)
Cc1cccc(NS(=O)(=O)c2nnc(NC(=O)CC(C)C)s2)c1	none (no result: SMN2 splice enh, KinaseGlo FLuc)
CC(C)(C)c1cc(NCCCn2ccnc2)n2ncc(-c3ccccc3)c2n1	ELG1 genotoxic inconclusive, FLuc modulator 5.36µM, Rab9 prom act 2.24µM, NPC1 prom act 2µM (no result: SMN2 splice enh, KinaseGlo FLuc)
CCCCN(CCCC)C(=S)N/N=C/c1c(C)[nH]n(-c2ccccc2)c1=O	none
Cc1nn2c(-c3ccc(Cl)cc3)ccnc2c1-c1ccccc1	FLuc modulator 8.5µM, NPC1 prom act inconclusive
COc1cc(/C=N/Nc2nc3ccccc3s2)ccc1OC(=O)c1ccccc1F	SMN2 splice enh inconclusive, ELG1 genotoxic 6.51µM, FLuc modulator inconclusive, Rab9 prom act inconclusive
O=C1/C(=C\c2ccc(O)c(O)c2)N=C2CCCCCN12	ELG1 genotoxic inconclusive, FLuc modulator 19µM (no result: SMN2 splice enh, KinaseGlo FLuc)
O=C1/C(=C/c2cccs2)COc2ccccc21	ELG1 genotoxic inconclusive, KinaseGlo FLuc inconclusive, FLuc modulator 1.35µM
Clc1ccc(OCc2nc(-c3ccccn3)no2)c(Br)c1	SMN2 splice enh 0.56µM, ELG1 genotoxic 0.82µM, FLuc modulator 0.21µM, Rab9 prom act 0.45µM, NPC1 prom act 0.35µM
CCOC(=O)c1c(C)[nH]c(C)c1C(=O)COC(=O)c1ccc(Cl)nc1	none (no result: SMN2 splice enh, KinaseGlo FLuc, FLuc modulator, Rab9 prom act, NPC1 prom act)
CCC(=O)OCC(=O)C1(OC(=O)CC)C(C)CC2C3C(Cl)CC4=CC(=O)C=C[C@@]4(C)C3C(O)C[C@@]21C (stereo not given in full)	none (no result: ELG1 genotoxic, FLuc modulator, Rab9 prom act, NPC1 prom act)
Cn1c(=O)c2c([nH]c(=O)n2Cc2ccc(Cl)cc2Cl)n(C)c1=O	none (no result: ELG1 genotoxic, KinaseGlo FLuc, Rab9 prom act, NPC1 prom act)
O=C(CSc1ncccn1)Nc1ccc2c(c1)CCC2	FLuc modulator 21.3µM (no result: SMN2 splice enh, KinaseGlo FLuc)
Cc1ccc2nc(NC(=O)c3ccccc3F)sc2c1	ELG1 genotoxic 0.65µM, FLuc modulator 0.48µM, Rab9 prom act inconclusive, NPC1 prom act 0.32µM (no result: SMN2 splice enh, KinaseGlo FLuc)
CCOc1ncccc1C(=O)OCC(=O)c1cc(OC)ccc1OC	none
CCOC(=O)c1ccc(NC(=O)CSc2nc3sc(C(=O)O)c(C)c3c(=O)[nH]2)cc1	FLuc modulator 17µM, Rab9 prom act inconclusive
CC(C)CCNC(=O)Cn1nc(N2CCN(c3ccccc3)CC2)ccc1=O	none (no result: SMN2 splice enh, ELG1 genotoxic, KinaseGlo FLuc, Rab9 prom act, NPC1 prom act)
CCOC(=O)c1cnc2c(ccc3ccccc32)c1Nc1cccc(C(F)(F)F)c1	none (no result: ELG1 genotoxic, KinaseGlo FLuc, Rab9 prom act, NPC1 prom act)
CCN(CC)c1cc2c(cc1F)c(=O)c(S(=O)(=O)c1cccc(C)c1)cn2C	none (no result: SMN2 splice enh, ELG1 genotoxic, KinaseGlo FLuc, Rab9 prom act, NPC1 prom act)
O=C(CSc1ncn(-c2ccccc2)n1)c1cccs1	SMN2 splice enh inconclusive, ELG1 genotoxic inconclusive, FLuc modulator 7.57µM, Rab9 prom act 1.41µM, NPC1 prom act 2.82µM
CC(C)Nc1cc(C(C)(C)C)nc2c(-c3ccccc3)cnn12	ELG1 genotoxic inconclusive, FLuc modulator 10.7µM, Rab9 prom act 2.82µM, NPC1 prom act inconclusive (no result: SMN2 splice enh, KinaseGlo FLuc)
Cc1ccc(CNC(=O)c2c(C)oc3ncnc(N4CCOCC4)c23)cc1	none (no result: SMN2 splice enh, ELG1 genotoxic, KinaseGlo FLuc, Rab9 prom act, NPC1 prom act)
Cc1n[nH]c(=O)n1-c1ccc(OCc2ccccc2)cc1	ELG1 genotoxic inconclusive, FLuc modulator 21.3µM, Rab9 prom act 2.82µM, NPC1 prom act inconclusive (no result: SMN2 splice enh)
COc1ccc(Nc2n[nH]c(C)c2[N+](=O)[O-])cc1	ELG1 genotoxic inconclusive, FLuc modulator inconclusive, Rab9 prom act 3.5µM
CN1C(=O)C2(c3ccccc31)N(c1cccc(C(F)(F)F)c1)C(=O)CS2(=O)=O (stereo not given)	none (no result: SMN2 splice enh, ELG1 genotoxic, KinaseGlo FLuc, Rab9 prom act, NPC1 prom act)
